A selection: hits, their analogues and other compounds. The true share with any hit is near 0.25%.
RGS4 inhibitor: blocks human RGS4-accelerated GTP hydrolysis; P49798; Transcreener GDP fluorescence polarization, RGS4-accelerated GTP hydrolysis; Potency, µM (top dose mostly 114 µM), for inactives: at the highest dose activity change, negative = inhibition, hits mostly inhibitors; 390,000 tested, 0.039% active; AID 504845; also: % is scaled to controls: 0 for no effect and ±100 for the full control effect; nearly all actives have a fitted effect of over 75% in size
Target sequence (P49798 whole entry, looked up): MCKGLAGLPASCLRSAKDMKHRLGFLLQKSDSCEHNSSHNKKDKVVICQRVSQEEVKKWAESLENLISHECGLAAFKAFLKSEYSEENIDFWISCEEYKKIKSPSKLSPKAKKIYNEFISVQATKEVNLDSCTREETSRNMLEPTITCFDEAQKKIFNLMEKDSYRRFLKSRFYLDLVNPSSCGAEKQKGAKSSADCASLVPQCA
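MLSMR compounds (23 nl, pin-transferred) preincubated 10 min at room temperature with a 500nM (2x) first reagent, then RGS4 at 900nM (2x) plus Transcreener GDP mix added; fluorescence polarization (620/688 nm) read before and after 90 min at 30 °C.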
USP2a block: USP2a (human) protease inhibition; 330,000 tested, 0.01% active; AID 463254; Potency, µM (highest dose often 38.3 µM), inactives show top-dose activity change, negative = inhibition, hits mostly inhibitors; USP2 core, Ub-CHOP2 coupled fluorogenic reporter, 485/531;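 also: plate controls were DMSO wells for no effect and full inhibition by NEM control for full effect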
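Deubiquitinase activity read as fluorescence (485/531 nm) after Ub-CHOP2 cleavage activates the enterokinase reporter on its substrate; USP2 core 10nM, Ub-CHOP2 and substrate 25nM each, 30min compound preincubation then 60min RT; data normalized to NEM, curves fitted.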
PGK inhibitor: blocks T. brucei phosphoglycerate kinase. P07378. PGK/GAPDH coupled, Kinase-Glo luminescence, 60 min. Potency, µM (doses to about 57.5 µM), without a hit: at the top dose activity change, negative = inhibition, actives largely listed as inhibitors. 380,000 tested, 0.043% active; also: % is scaled to controls: 0 for no effect and ±100 for the full control effect; nearly all actives have a fitted effect of over 60% in size
Target sequence (P07378 whole entry, looked up): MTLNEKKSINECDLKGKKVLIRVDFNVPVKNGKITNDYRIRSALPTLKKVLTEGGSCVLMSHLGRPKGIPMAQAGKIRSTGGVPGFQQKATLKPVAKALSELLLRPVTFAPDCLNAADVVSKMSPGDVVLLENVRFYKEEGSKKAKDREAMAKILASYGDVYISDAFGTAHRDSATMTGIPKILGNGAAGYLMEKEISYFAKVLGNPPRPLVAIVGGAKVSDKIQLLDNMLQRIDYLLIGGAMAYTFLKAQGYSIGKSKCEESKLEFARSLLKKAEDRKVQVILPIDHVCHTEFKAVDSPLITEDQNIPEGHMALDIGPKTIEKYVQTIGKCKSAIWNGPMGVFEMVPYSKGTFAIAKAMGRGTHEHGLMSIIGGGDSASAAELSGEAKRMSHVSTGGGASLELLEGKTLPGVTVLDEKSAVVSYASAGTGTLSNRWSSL
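Recombinant glycosomal PGK reaction used 1,3-bisphosphoglycerate generated in-well by GAPDH (100nM final) in 100mM TEA pH 7.6, 5mM MgCl2, 0.01% Tween-20. After 60 minutes at room temperature, ATP was read by Kinase-Glo Plus luminescence end-point.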
Tb PFK inh-1: inhibitors of T. brucei phosphofructokinase. T. brucei PFK, ADP-Glo luminescence. 330,000 tested, 0.17% active. Potency, µM (titrated, usually from 57.5 µM), without a hit: at the highest dose activity, negative = inhibition, hits mostly inhibitors. O15648;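 also: 0% = uninhibited 1x PFK enzyme wells and -100% = no-enzyme wells; nearly all actives have a fitted effect of over 60% in size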
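Compounds were pin-transferred as a titration series up to 57 uM into substrate buffer (0.5 mM F6P, 0.1 mM ATP, pH 8.0), then 1.25 nM PFK was added and reactions ran 45 min before ADP-Glo detection.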
Chronic BCR inh: inhibitors of chronic active B-cell receptor signaling | 340,000 tested, 0.05% active | AID 493014 | Potency, µM (top dose mostly 46.1 µM), for the others: at the highest dose activity change, negative = inhibition, hits mostly inhibitors | ABC-DLBCL IkBa-CBG/CBR reporter, luminescence ratio, 4 h; active = well fitted inhibition curve with a large enough effect in the signal ratio, with a control signal flat, not every such curve was filed as active; inconclusive = small, poorly fitted or top-dose-only effect, or effect the other way, or a change in a side signal; the % refers to the signal ratio;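 also: plate controls were basal doxycycline-induced cells for no effect and cells given 10 µM MG132 for full effect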
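Cell line TMD8 (human ABC DLBCL), stably expressing tet-inducible CBG68-IkBa fusion and CBR; IMDM/0.5% FBS; cpd up to 46 uM; dox induction, 4 h, 37C/5% CO2; dual luminescence; green/red ratio; MG132 control.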
Tb PFK KinaseGlo: Tb phosphofructokinase inhibition, orthogonal luminescence; AID 504636; shares compounds with Tb PFK inh-1; 1,100 tested, 47% active; Potency, µM (top dose mostly 57.5 µM), inactives show at the highest dose inhibition; Tb PFK enzyme, ATP depletion, Kinase-Glo Plus luminescence; calls by dose curve; also: nearly all actives have a fitted effect of over 60% in size
Tb PFK inh-2: T. brucei PFK enzyme inhibition, hit validation; purified T. brucei PFK, ADP-Glo luminescence, 45 min; shares compounds with Tb PFK inh-1; AID 504637; 1,100 tested, 41% active; Potency, µM (doses to about 57.5 µM), inactives show at the highest dose activity change, negative = inhibition, hits mostly inhibitors;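 also: plate controls were full PFK enzyme control for no effect and no enzyme control for full effect; nearly all actives have a fitted effect of over 60% in size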
An asterisk follows results filed as active; i = inactive; ? = inconclusive; / = no result shown; [ ] = dose if it differs, or a comment. Unless noted, calls follow the shape of the dose curve; as a rule, active = well fitted curve in the direction sought with a large enough effect; inconclusive = small, poorly fitted or top-dose-only effect, or another doubt; inactive = no such curve, though single readings can be large; an effect the other way counts as inactive or inconclusive. Potency is read from the fitted curve at half-maximal effect.

SMILES	RGS4 inhibitor	USP2a block	PGK inhibitor	Tb PFK inh-1	Chronic BCR inh	Tb PFK KinaseGlo	Tb PFK inh-2
COc1ccc(CCn2nnnc2C2(c3ccc(C)cc3)CC2)cc1	9.1%[56.9 µM]	/	/	/	/	/	/
Cc1ccc(C)c(OCC(=O)Nc2ccc(N3CCOCC3)cc2)c1	-10.4%	-0.5%	-9.5%	8.5%	-10.5%	/	/
CC(C(Sc1ccccc1N)c1ccccc1)[N+](=O)[O-] (stereo not drawn)	?	-1.4%	6.0%	23.9µM*	-12.5%	?	?
O=C(COC(=O)Cc1cccc(C(F)(F)F)c1)NCc1ccco1	-9.5%	-0.4%	?	8.49µM*	4.5%	3.79µM*	10.7µM*
O=[N+]([O-])c1c(Nc2ccc(O)cc2)cc(Cl)c2nonc12	?	3.7%	4.1%	?	?	7.57µM*	?
C=CC#CC[N+]1(CC#Cc2ccccc2)CCOCC1	?	?	i	?	2.8%	-29.1%	?
Cc1ccc(CN2C(=O)N/C(=C\c3cccn3-c3cccc(C(=O)O)c3)C2=O)cc1	-4.7%	?	?	?	?	?	?
Cc1nn(C)cc1/C=N\NC(=O)c1ccc(Cn2cc(Cl)cn2)cc1	-15.1%	-0.4%	-2.8%	26.9µM*	-2.6%	9.53µM*	?
O=c1c2ccccc2nc2n1CCC2	11.0%	1.5%	?	?	-7.6%	26.9µM*	16.9µM*
CS(=O)(=O)NNC(=O)c1cc2cc3ccccc3nc2s1	-4.0%	1.6%	i	?	?	-22.5%	20.9%
S=C1NCN(Cc2ccco2)CN1	-18.2%	0.2%	-4.8%	0.0%	?	/	/
Oc1ccc(CNc2cccc(C(F)(F)F)c2)c2cccnc12	/	1.0%	/	-4.0%	-3.1%	/	/
COc1ccc(-c2cc3ncc(C)n3c(Nc3ncccc3C(N)=O)n2)cc1OC	-14.6%[56.9 µM]	/	/	/	/	/	/
Cc1ccc(C(=O)O)cc1NC(=S)NC(=O)C(c1ccccc1)c1ccccc1	-27.0%	2.9%	-1.2%	28.9%	?	/	/
Cc1ccc(C)c(CSc2nnc([C@@H]3CCCN3)o2)c1	6.9%	0.3%	-7.3%	-3.8%	-1.5%	/	/
O=C(CN1CCOCC1)Nc1ncc(Cc2cccc3ccccc23)s1	-2.9%	0.3%	7.0%	-10.0%	-4.6%	/	/
O=C(N/N=C/c1cccs1)C1COc2ccccc2O1 (stereo not drawn)	31.0%	0.9%	-5.8%[11.5 µM]	-11.1%	?	/	/
O=C(NNC(=O)c1ccccc1F)c1ccc2nc[nH]c2c1	-4.6%	-1.5%	-5.1%	-10.1%	-1.4%	/	/
Cc1noc(C)c1COc1ccc(C(=O)Nc2ccccc2)cc1	10.6%	2.6%	-2.2%	-5.4%	-15.5%	/	/
Clc1ccc(CSC2=NCCCN2)cc1Cl	-8.3%	4.1%	-3.9%	5.36µM*	-9.0%	10.7µM*	21.3µM*
O=C(N/N=C\c1ccc[nH]1)C1COc2ccccc2O1 (stereo not drawn)	-1.2%	-0.4%	-9.1%	23.9µM*	?	9.53µM*	19µM*
O=C(Nc1ccc(Nc2ccccc2)cc1)c1ccc(Cl)cc1	4.1%	/	0.1%	/	/	/	/
Cc1cc(C)c(OCC(=O)Nc2cc(C(=O)O)cc(C(=O)O)c2)cc1C	-8.9%	3.5%	0.1%	21.3µM*	-6.1%	8.49µM*	19µM*
O=C(OCc1ccc(Cl)c(Cl)c1)c1cnccn1	-1.6%	5.7%	i	?	-2.8%	23.9µM*	26.9µM*
O=C(O)c1ccc(-n2cccc2/C=C2/SC(=O)N(CC(=O)N3CCCC3)C2=O)cc1	-14.2%	0.5%	?	?	-5.1%	4.78µM*	5.36µM*
SMILES	RGS4 inhibitor	USP2a block	PGK inhibitor	Tb PFK inh-1	Chronic BCR inh	Tb PFK KinaseGlo	Tb PFK inh-2
COCCNC(=O)/C(C#N)=C/c1ccc(O)cc1	9.2%	8.6%	?	?	-6.3%	-22.2%	?
OCC[n+]1c2ccccc2nc2ccc(N3CCOCC3)cc21	?	-14.6%	-12.8%	?	?	1.2%	-1.9%
CCCc1nnc(NC(=O)c2cc(=O)c3ccccc3o2)s1	-15.9%	/	10.2%	/	/	/	/
O=S1(=O)CCOC(CO)CN1Cc1ccc(Cl)c(Cl)c1 (stereo not drawn)	-12.8%	1.1%	-6.8%	?	-2.4%	?	?
CCOc1cc(C(=O)OCc2cccc(OC)c2OC)ccc1OCC(=O)N1CCOCC1	15.3%	-8.5%	-11.4%	-29.6%	-15.0%	/	/
O=C1CC(c2nc3ccccc3n2Cc2c(F)cccc2Cl)CN1c1cccc(C(F)(F)F)c1 (stereo not drawn)	3.1%	/	/	/	/	/	/
O=C(Nc1cccc(S(=O)(=O)Nc2ccccc2F)c1)c1ccc2ccccc2n1	?	-3.1%	-11.1%	-28.8%	11.2%	/	/
COc1ccc(/C=N/NC(=O)Cc2ccc(Cl)cc2)cc1OC	1.3%	-1.9%	-9.3%	?	?	?	?
CCOc1ccc(CCNCc2c(C(=O)O)n(Cc3ccc(C)cc3)c3cc(OC)ccc23)cc1	0.3%	/	/	/	/	/	/
O=C(N/N=C\c1ccc(Br)o1)C1COc2ccccc2O1 (stereo not drawn)	-5.2%[11.4 µM]	8.4%	-12.6%	?	1.7%	/	/
Cc1ccc(C)c(OCCCC(=O)Nc2ccc(N3CCOCC3)cc2)c1	/	-2.1%	/	?	?	16.4%	-5.4%
O=C(Nc1ccc(F)cc1)[C@H](CSCc1ccccc1)N1Cc2ccccc2C1=O	-8.3%	/	2.4%	/	/	/	/
CC(C)CNC(=O)c1cccc(NC(=O)COc2ccc([N+](=O)[O-])cc2)c1	-6.9%	0.9%	-1.1%	-8.1%	-17.4%	/	/
O=C(Nc1ccc(Cl)c([N+](=O)[O-])c1)c1ccncc1	?	2.2%	-3.0%	?	?	?	?
COc1ccc(S(=O)(=O)N(CC(=O)N2CCC(C)CC2)c2ccc(C)cc2)cc1	5.4%	/	1.5%	/	/	/	/
O=C(NCCN1CCOCC1)c1ccc(CSc2nc3ccncc3n2Cc2ccc(F)cc2)cc1	-9.6%	0.6%	i	?	-11.6%	?	?
Cc1cc(=O)[nH]c(Nc2ccc(Cl)cc2)n1	-19.1%	3.9%	-7.8%	21.3µM*	1.4%	8.49µM*	19µM*
O=C1CC(=O)N(Cc2ccco2)C(=S)N1	?	?	?	21.3µM*	1.9%	23.9µM*	?
